We go through 37 compounds from publication PMC5540273 (PLoS ONE, 2017).
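Further: KINOMEscan kinase panel screen.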

One test deals with EIF2AK1. As to conditions: concentration: 1 μM, replicates: in singlicate; n = 1.
In the case of `CN1C(=O)C(Nc2cc(Cl)c(O)c(Cl)c2)=C(c2ccc(Cl)cc2)C1=O` [SB-404321], the “%Inh” value came to 0%.

Regarding `CCC(=O)c1c(-c2ccccc2)c2cc(Cl)ccc2c(=O)n1Cc1cc(C(=O)NC2CC2)n(C)n1`, the “%Inh” value is reported as 0%.

As to `COc1cccc(C2=C(Nc3cccc(C(=O)O)c3)C(=O)NC2=O)c1` [SB-390770], the “%Inh” value worked out at 0%.

Regarding `O=C(Nc1ccc2c(c1)OCO2)NC1CCN(c2ccnc(NCc3ccc(F)cc3)n2)CC1` [GSK1379859], the “%Inh” value came out at 10%.

With `COc1cc2nccc(Nc3cccc(Oc4ccccc4)c3)c2cc1OC.Cl` [GW284543], the “%Inh” value was determined as 0%.

In the case of `COc1cc(Nc2nccc(N3CCC(NC(=O)C(C)c4ccc(Cl)cc4)C3)n2)cc(OC)c1OC` (centres unmarked) [GSK1379757], the “%Inh” value is 0%.

Consider `Cc1ccccc1COc1cc(-n2cnc3cc(Cl)ccc32)sc1C(N)=O` [GW813349], for which the “%Inh” value is given as 6%.

Take `CCC(=O)c1c(-c2ccccc2)c2cc(Cl)ccc2c(=O)n1Cc1cc(S(C)(=O)=O)n(CCC(C)(C)O)n1`: the “%Inh” value was determined as 19%.

`Cc1nn2c(=O)cc(N3CCOCC3)nc2n1Cc1cccc(Cl)c1Cl` [GSK2342769]: the “%Inh” value is 0%.

On to `COc1ccc(Nc2nccc(N3CCC(NS(=O)(=O)c4ccc(NC(C)=O)cc4)C3)n2)cc1` (centres unmarked) [GSK1379729], for which the “%Inh” value is on record as 0%.

Take `Cc1cccc(-c2nc(Nc3ccc4c(cnn4C)c3)c3ccccc3n2)n1` [GW876731]: the “%Inh” value is on record as 0%.

`C[C@@H]1CC[C@H](C(=O)NC2CCCCC2)CN1c1cc(-c2ccc3c(N)n[nH]c3c2)nc(N)n1` [GSK2291363]: the “%Inh” value stood at 0%.

In the case of `COc1cc2ncn(-c3cc(OCc4ccncc4Br)c(C(N)=O)s3)c2cc1OC` [GW854278], the “%Inh” value amounted to 0%.

For the compound `Cc1ccc(-c2ccc3c(ccc4sc5c(c43)NC[C@@H](C)N=C5N(C)C)n2)cn1`, the “%Inh” value came to 7%.

For `COc1ccc(-c2coc3ccc(-c4nnc(SCc5cccc(C#N)c5)o4)cc23)cc1`, the “%Inh” value was 30%.

Take `Cc1cc(Nc2nc(-c3cccc(C)n3)nc3ccccc23)ccn1` [GW872411]: the “%Inh” value is recorded as 0%.

For the compound `Cl.NS(=O)(=O)c1cccc(Nc2cc(-c3ccc(F)cc3)n[nH]2)c1` [GW824645], the “%Inh” value is given as 0%.

For `CC(C)(C)c1ccc(C(=O)Nc2cn3cc(-c4ccccc4)ccc3n2)cc1`, the “%Inh” value is given as 0%.

For the compound `CCn1c(-c2ccoc2)nc2cnccc21` [SB-733887], the “%Inh” value stood at 8%.

For `Nc1n[nH]c2nnc(-c3ccccc3)c(-c3ccccc3)c12` [GW554060], the “%Inh” value is reported as 0%.

With `CN(C)c1cc(-c2ccc3c(N)n[nH]c3c2)nc(N)n1` [GSK2219329], the “%Inh” value is listed as 0%.

Consider `Nc1ncnc2c1ncn2-c1cccc(F)c1` [SKF-97560], for which the “%Inh” value was determined as 28%.

Consider `Nc1nc(-c2ccccc2F)c(-c2ccnc3ccccc23)s1` [GW560459], for which the “%Inh” value is given as 0%.

As for `CCn1c(-c2nonc2N)nc2ccccc21` [SB-693162/GW549034], the “%Inh” value stood at 48%.

For `Cc1ccc(Oc2ccc(Nc3ncnc4cc[nH]c34)cc2C)cn1`, the “%Inh” value is on record as 13%.

Consider `Cc1nnc(-c2ccc(C)c(-c3ccc(C(=O)O)cc3)c2)o1` [GW608005], for which the “%Inh” value was determined as 0%.

Take `CCS(=O)c1ccc(-c2coc3ccc(-c4nnc(C)o4)cc23)cc1` (centres unmarked): the “%Inh” value came out at 0%.

On to `COC(=O)c1c(-c2ccccc2)c2cc(C)ccc2c(=O)n1Cc1ccccc1`, for which the “%Inh” value came out at 0%.

For the compound `Nc1nccc2scc(-c3ccc4c(c3)CCN4C(=O)Cc3ccccc3)c12` [GSK2576924], the “%Inh” value amounted to 0%.

For the compound `OCCCNc1nccc(-c2c(-c3cccc(C(F)(F)F)c3)nn3cc(C(F)(F)F)ccc23)n1` [GW630813], the “%Inh” value came out at 0%.

For `O=c1cc(N2CCOCC2)nc2n(Cc3ccc(F)c(Cl)c3)ccn12` [GSK2297099], the “%Inh” value is 0%.

In the case of `Cc1nnc(-c2ccc3ncn(-c4ccc(S(C)=O)cc4)c3c2)o1` (centres unmarked), the “%Inh” value amounted to 0%.

With `COC(=O)c1c(-c2ccccc2)c2cc(Br)ccc2c(=O)n1Cc1ccc(NC(=O)CCC(=O)O)cc1`, the “%Inh” value is given as 12%.

Regarding `COc1cc(OC)cc(-c2cc3cnc(N)nc3nc2NC(=O)NC(C)(C)C)c1`, the “%Inh” value is reported as 4%.

With `Nc1ncnc2c1ncn2-c1ccc(Cl)cc1` [AH2635], the “%Inh” value is 0%.

Take `Cl.c1ccc(Cn2cnc3cc(Nc4ncnc5ccccc45)ccc32)cc1` [GW272142]: the “%Inh” value amounted to 0%.

For `CCC(=O)c1c(-c2ccccc2)c2cc(Cl)ccc2c(=O)n1Cc1ccc(C(=O)O)cc1`, the “%Inh” value is listed as 0%.

A further test deals with EPHA1. As to conditions: concentration: 1 μM, replicates: in singlicate; n = 1.
Consider `CN1C(=O)C(Nc2cc(Cl)c(O)c(Cl)c2)=C(c2ccc(Cl)cc2)C1=O` [SB-404321], for which the “%Inh” value is on record as 0%.

Regarding `CCC(=O)c1c(-c2ccccc2)c2cc(Cl)ccc2c(=O)n1Cc1cc(C(=O)NC2CC2)n(C)n1`, the “%Inh” value is listed as 4%.

Turning to `COc1cccc(C2=C(Nc3cccc(C(=O)O)c3)C(=O)NC2=O)c1` [SB-390770], the “%Inh” value stood at 9%.

As for `O=C(Nc1ccc2c(c1)OCO2)NC1CCN(c2ccnc(NCc3ccc(F)cc3)n2)CC1` [GSK1379859], the “%Inh” value was 8%.

`COc1cc2nccc(Nc3cccc(Oc4ccccc4)c3)c2cc1OC.Cl` [GW284543]: the “%Inh” value is on record as 10%.

As for `COc1cc(Nc2nccc(N3CCC(NC(=O)C(C)c4ccc(Cl)cc4)C3)n2)cc(OC)c1OC` (centres unmarked) [GSK1379757], the “%Inh” value came out at 4%.

Consider `Cc1ccccc1COc1cc(-n2cnc3cc(Cl)ccc32)sc1C(N)=O` [GW813349], for which the “%Inh” value is 9%.

Regarding `CCC(=O)c1c(-c2ccccc2)c2cc(Cl)ccc2c(=O)n1Cc1cc(S(C)(=O)=O)n(CCC(C)(C)O)n1`, the “%Inh” value turned out to be 0%.

Consider `Cc1nn2c(=O)cc(N3CCOCC3)nc2n1Cc1cccc(Cl)c1Cl` [GSK2342769], for which the “%Inh” value worked out at 10%.

As for `COc1ccc(Nc2nccc(N3CCC(NS(=O)(=O)c4ccc(NC(C)=O)cc4)C3)n2)cc1` (centres unmarked) [GSK1379729], the “%Inh” value is on record as 23%.

On to `Cc1cccc(-c2nc(Nc3ccc4c(cnn4C)c3)c3ccccc3n2)n1` [GW876731], for which the “%Inh” value was found to be 6%.

With `C[C@@H]1CC[C@H](C(=O)NC2CCCCC2)CN1c1cc(-c2ccc3c(N)n[nH]c3c2)nc(N)n1` [GSK2291363], the “%Inh” value was 6%.

As for `COc1cc2ncn(-c3cc(OCc4ccncc4Br)c(C(N)=O)s3)c2cc1OC` [GW854278], the “%Inh” value was 25%.

For `Cc1ccc(-c2ccc3c(ccc4sc5c(c43)NC[C@@H](C)N=C5N(C)C)n2)cn1`, the “%Inh” value is 0%.

Consider `COc1ccc(-c2coc3ccc(-c4nnc(SCc5cccc(C#N)c5)o4)cc23)cc1`, for which the “%Inh” value turned out to be 7%.

On to `Cc1cc(Nc2nc(-c3cccc(C)n3)nc3ccccc23)ccn1` [GW872411], for which the “%Inh” value is listed as 0%.

Regarding `Cl.NS(=O)(=O)c1cccc(Nc2cc(-c3ccc(F)cc3)n[nH]2)c1` [GW824645], the “%Inh” value was found to be 0%.

Consider `CC(C)(C)c1ccc(C(=O)Nc2cn3cc(-c4ccccc4)ccc3n2)cc1`, for which the “%Inh” value was 0%.

Regarding `CCn1c(-c2ccoc2)nc2cnccc21` [SB-733887], the “%Inh” value amounted to 9%.

In the case of `Nc1n[nH]c2nnc(-c3ccccc3)c(-c3ccccc3)c12` [GW554060], the “%Inh” value is recorded as 15%.

`CN(C)c1cc(-c2ccc3c(N)n[nH]c3c2)nc(N)n1` [GSK2219329]: the “%Inh” value was 15%.

As to `Nc1ncnc2c1ncn2-c1cccc(F)c1` [SKF-97560], the “%Inh” value is 11%.

Take `Nc1nc(-c2ccccc2F)c(-c2ccnc3ccccc23)s1` [GW560459]: the “%Inh” value was 0%.

For the compound `CCn1c(-c2nonc2N)nc2ccccc21` [SB-693162/GW549034], the “%Inh” value is reported as 0%.

In the case of `Cc1ccc(Oc2ccc(Nc3ncnc4cc[nH]c34)cc2C)cn1`, the “%Inh” value amounted to 13%.

In the case of `Cc1nnc(-c2ccc(C)c(-c3ccc(C(=O)O)cc3)c2)o1` [GW608005], the “%Inh” value is on record as 0%.

On to `CCS(=O)c1ccc(-c2coc3ccc(-c4nnc(C)o4)cc23)cc1` (centres unmarked), for which the “%Inh” value is 5%.

`COC(=O)c1c(-c2ccccc2)c2cc(C)ccc2c(=O)n1Cc1ccccc1`: the “%Inh” value is given as 0%.

Regarding `Nc1nccc2scc(-c3ccc4c(c3)CCN4C(=O)Cc3ccccc3)c12` [GSK2576924], the “%Inh” value is listed as 9%.

Regarding `OCCCNc1nccc(-c2c(-c3cccc(C(F)(F)F)c3)nn3cc(C(F)(F)F)ccc23)n1` [GW630813], the “%Inh” value was 5%.

`O=c1cc(N2CCOCC2)nc2n(Cc3ccc(F)c(Cl)c3)ccn12` [GSK2297099]: the “%Inh” value turned out to be 12%.

For `Cc1nnc(-c2ccc3ncn(-c4ccc(S(C)=O)cc4)c3c2)o1` (centres unmarked), the “%Inh” value was 0%.

With `COC(=O)c1c(-c2ccccc2)c2cc(Br)ccc2c(=O)n1Cc1ccc(NC(=O)CCC(=O)O)cc1`, the “%Inh” value is listed as 24%.

With `COc1cc(OC)cc(-c2cc3cnc(N)nc3nc2NC(=O)NC(C)(C)C)c1`, the “%Inh” value was determined as 28%.

With `Nc1ncnc2c1ncn2-c1ccc(Cl)cc1` [AH2635], the “%Inh” value is given as 0%.

Turning to `Cl.c1ccc(Cn2cnc3cc(Nc4ncnc5ccccc45)ccc32)cc1` [GW272142], the “%Inh” value is recorded as 4%.

Turning to `CCC(=O)c1c(-c2ccccc2)c2cc(Cl)ccc2c(=O)n1Cc1ccc(C(=O)O)cc1`, the “%Inh” value is listed as 0%.
